Data taken from PubChem BioAssay AID1578 (Sanford-Burnham Center for Chemical Genomics, 2009).
Hit rate of the full screen: of about 290,000 compounds, about 3,000 (1%) were called active. Rule as the data show it: active = inhibition mostly above about 36% (no sharp cut-off); inactive = mostly below about 34%. Shown is part of a subset that was picked to be rich in actives.

Experiment: NOD1 signaling inhibitors, primary screen, cell-based, luminescence, uHTS (AID 1578);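 also: HEK-293T reporter cells stimulated with the NOD1 agonist gamma-tri-DAP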
Settings: NOD1-driven NF-kB luciferase reporter cells, at 4 µM, active compounds read high

| SMILES | inhibition |
| --- | --- |
| COc1ccc(NC(=O)N2c3ccccc3CC2C)cc1OC (configuration not stated) | -26.9% (inactive) |
| COc1cc(/C=N/Nc2ccc(C(=O)O)cc2)ccc1O | -8.3% (inactive) |
| Cc1ccc(S(=O)(=O)c2c(C)cc(C)[nH]c2=O)cc1 | -7.8% (inactive) |
| CCOc1ccc(CCNC(=O)CCC(=O)N2CCOc3ccccc32)cc1OCC | -4.6% (inactive) |
| CCN(C(=O)Cn1c(=O)oc2ccccc21)C1CCS(=O)(=O)C1 (configuration not stated) | -9.7% (inactive) |
| Cc1ccc(NC(=O)/C=C/c2cccc(C(F)(F)F)c2)cc1 | 15.4% (inactive) |
| O=C(c1ccc(S(=O)(=O)Cc2ccccc2Cl)c([N+](=O)[O-])c1)N1CCOCC1 | 13.5% (inactive) |
| O=C(CSc1nnc(Cn2nnc3ccccc32)o1)N(Cc1ccc(Cl)cc1)c1ccccc1 | 48.7% (active) |
| CC(=O)Nc1ccc(NC(=O)CSc2nc(N)c(NC(=O)c3ccco3)c(=O)[nH]2)cc1 | -35.9% (inactive) |
| Nc1c2c(nc3ccccc13)CCCC2 | -26.6% (inactive) |
| CCOC(=O)C1=C(C)NC(=O)NC1c1ccc2c(c1)OCO2 (configuration not stated) | 18% (inactive) |
| Cc1nn(-c2ncc(C(F)(F)F)cc2Cl)c(=O)n1-c1c(F)cccc1F | -38.4% (inactive) |
| Oc1ccc(-c2nc3ccccc3s2)cc1 | -6.1% (inactive) |
| CCOC(=O)C1=C(C)N(c2ccccc2)C(=O)NC1c1cccc([N+](=O)[O-])c1 (configuration not stated) | -25.4% (inactive) |
| Cc1ccccc1NC1=CC(=O)CC(C)(C)C1 | 1.1% (inactive) |
| COc1ccccc1OCCCC(=O)NC(C)c1ccccc1 (configuration not stated) | -14.4% (inactive) |
| Cc1nc(-c2ccc(C(=O)Nc3cccc(Br)c3)cc2)cs1 | 47.3% (active) |
| O=C(CNS(=O)(=O)c1ccc(Br)cc1)Nc1ccc2c(c1)OCCO2 | -27.7% (inactive) |
| Cc1cc(C(=O)COC(=O)c2ccc(Br)o2)c(C)n1Cc1ccco1 | -24.2% (inactive) |
| CCN(CC)S(=O)(=O)c1ccc(N=Cc2c(C)c(C#N)c(=O)n(C)c2O)cc1 | -9.8% (inactive) |
| Cc1ccc(C(=O)Nc2ccc(S(=O)(=O)Nc3cnc4ccccc4n3)cc2)cc1 | -14.5% (inactive) |
| CCOC(=O)N1CCN(C(=O)c2ccc(Cn3c(=S)[nH]c4cc(OCC)c(OCC)cc4c3=O)cc2)CC1 | 19.9% (inactive) |
| Cc1onc(-c2c(Cl)cccc2Cl)c1C(=O)N/N=C(\N)COc1ccc(Cl)cc1 | 71.9% (active) |
| Oc1ccc(Nc2ncnc3ccccc23)cc1 | 4.4% (inactive) |
| N#Cc1c(C(F)(F)F)cc(-c2ccc(Cl)cc2)[nH]c1=O | 54.2% (active) |

| SMILES | inhibition |
| --- | --- |
| Cc1ccccc1S(=O)(=O)Cc1ccc(C(=O)NCc2ccco2)o1 | -5.4% (inactive) |
| Cc1sc(Cc2nc(O)cs2)nc1-c1ccccc1 | 97.9% (active) |
| CN1C(=S)SC(/[N+]([O-])=C/c2ccc(Cl)cc2)C1(C)C (configuration not stated) | 12% (inactive) |
| NC1=NC(=O)C(CC(=O)Nc2ccc3c(c2)OCO3)S1 (configuration not stated) | -24.1% (inactive) |
| CCOC(=O)c1c(O)c(O)c(C(=O)OCC)n1-c1ccccc1 | -8.7% (inactive) |
| N#Cc1cc(NC(=O)c2ccc(F)cc2)c(=O)n2c1[nH]c1ccccc12 | 67.8% (active) |
| COc1ccc(C2(c3ccc(OC)cc3)NC(=O)N(CC(=O)N(C)C)C2=O)cc1 | -33.1% (inactive) |
| CC(C)[C@H](N)c1nnc(SCc2ccc(Cl)cc2)o1 | -4.6% (inactive) |
| ClC(/C=N/n1cnnc1)=C/c1ccccc1 | 1.7% (inactive) |
| Cc1cc(C)c(C#N)c(SCC(=O)N2CCCCC2)n1 | -5.5% (inactive) |
| Cc1nnc(SCC(=O)O)s1 | -10.4% (inactive) |
| COc1ccc2c(C)cc(SCC(=O)Nc3cc(C(N)=O)cc(C(N)=O)c3)nc2c1 | -7% (inactive) |
| Cc1ccc(O)c(C(=O)c2cc(C#N)c(=O)n(Cc3ccccc3)c2)c1 | -10.3% (inactive) |
| O=C(CSc1nc2ccccc2s1)NNC(=S)Nc1ccc(Cl)cc1 | -14.3% (inactive) |
| CCOC(=O)C1(Cc2ccccc2C)CCCN(C(=O)c2ccnn2C)C1 (configuration not stated) | -17.1% (inactive) |
| COc1ccc(-c2nc(N3CCCC3)[nH]c(=O)c2C#N)cc1 | -42.4% (inactive) |
| COc1ccc(-c2cn[nH]c2-c2ccc(OCc3ccc([N+](=O)[O-])cc3)cc2O)cc1 | 91.5% (active) |
| Cc1ccc(C)c(C(=O)CN2C(=O)c3ccccc3S2(=O)=O)c1 | 9.1% (inactive) |
| Cc1cccc(C(=O)Oc2ccccc2C(=O)N2CCOCC2)c1 | -8.5% (inactive) |
| COc1ccc(-c2[nH]c(-c3ccccc3)nc2SCC(=O)Nc2nccs2)cc1 | 82.4% (active) |
| Cc1[nH][nH]c(=O)c1C(c1c(C)[nH][nH]c1=O)c1cn(Cc2cccc3ccccc23)c2ccccc12 | 10.6% (inactive) |
| CCn1nc([N+](=O)[O-])c(C(C#N)c2nc3ccccc3n2C)c(Cl)c1=O (configuration not stated) | 32% (inactive) |
| Cc1ccc(NS(=O)(=O)c2ccc3[nH]c(=O)[nH]c3c2)c(C)c1 | -12.1% (inactive) |
| CC1CCCCN1C(=O)C(=O)c1cn(CC(=O)N2CCCCCC2)c2ccccc12 (configuration not stated) | -20.8% (inactive) |
| Cc1ccc(S(=O)(=O)NCc2ccc(C(=O)N3CCCC3)cc2)cc1 | -46% (inactive) |

| SMILES | inhibition |
| --- | --- |
| C[C@@H]1C=C(C(=O)NCc2ccccc2)O[C@H](OCc2ccc(CO)cc2)C1 | -6.2% (inactive) |
| CCOc1ccc2c(c1)OC(c1ccccc1)(C(F)(F)F)NC2=O (configuration not stated) | -42.1% (inactive) |
| O=C(/C=C/c1ccc([N+](=O)[O-])o1)NNC(=O)c1ccc(F)cc1 | 66.9% (active) |
| O=c1oc2ccccc2cc1-c1cn2ccccc2n1 | 64.7% (active) |
| Cc1[nH]nc2c1C(c1cccnc1)N(c1ccc(Br)cc1)C2=O (configuration not stated) | 43.6% (active) |
| CCCCN=Cc1c(C)[nH]n(-c2ccccc2)c1=S | 0.8% (inactive) |
| O=Cc1c(NCCN2CCCC2)c2ccccc2[nH]c1=O | 0.2% (inactive) |
| Clc1ccc2c(NCc3ccco3)ncnc2c1 | 16.7% (inactive) |
| COc1ccc(C(=O)NCc2nnc(SCC(=O)N3CCCCC3)o2)cc1 | -32.2% (inactive) |
| O=C(O)CSc1c(-c2ccccc2)c2cc(Cl)ccc2[nH]c1=O | -28.5% (inactive) |
| Cc1ccc(Sc2nnc(Cc3ccccc3)c3ccccc23)cc1 | 70% (active) |
| COc1ccc(Nc2cc(NCCCO)c([N+](=O)[O-])c3nonc23)cc1 | 4.8% (inactive) |
| O=[N+]([O-])c1cccc(CN2CCCCCC2)c1 | 82.1% (active) |
| N#C/C(=C/c1cccc([N+](=O)[O-])c1)c1nnc2n1CCCCC2 | -32.4% (inactive) |
| Cc1ccc(C(=O)N2CCCC(C(=O)c3ccc(Oc4ccccc4)cc3)C2)cn1 (configuration not stated) | 61% (active) |
| CC1Cc2ccccc2N1C(=O)CSc1nnc2c(n1)[nH]c1ccccc12 (configuration not stated) | -0.9% (inactive) |
| Oc1c(C(Nc2ccccn2)c2cccnc2)cc(Cl)c2cccnc12 (configuration not stated) | 15.5% (inactive) |
| Cc1ccc2c(Cl)c(C(=O)NCc3cccnc3)sc2c1 | 12.2% (inactive) |
| COc1ccc(CCNC(=O)c2ccc3ccccc3n2)cc1OC | -14.9% (inactive) |
| CCN(CC)C(=O)CSC(Nc1ccc(F)cc1)=C(C#N)C#N | 4.2% (inactive) |
| CN=C1SC(CC(=O)Nc2ccccc2F)C(=O)N1/N=C/c1ccc(O)c(OC)c1 (configuration not stated) | 47.1% (active) |
| O=C(NCc1ccco1)C12CN(Cc3ccccc3)CC1C(c1ccc([N+](=O)[O-])cc1)=NO2 (configuration not stated) | 10.3% (inactive) |
| CC(=O)c1cc2c(cc1NC(=O)CCC1CCCC1)OCO2 | 71.2% (active) |
| Cc1nn(CCCC(=O)NC(C)c2ccccc2)c(=O)c2nn(-c3ccccc3)c(C)c12 (configuration not stated) | -16.8% (inactive) |
| O=C(Nc1ccon1)C12CC3CC(C1)CC(n1cnc([N+](=O)[O-])n1)(C3)C2 | -18.8% (inactive) |

| SMILES | inhibition |
| --- | --- |
| CC(C)CC(=O)NC(NC(=S)Nc1sc2c(c1C#N)CCCC2)C(Cl)(Cl)Cl (configuration not stated) | 64.5% (active) |
| Cc1cc(-c2ccc(C(C)C)c(S(=O)(=O)N3CCN(c4ccccc4)CC3)c2)on1 | 0% (inactive) |
| CCCn1nc([N+](=O)[O-])c(C(C#N)c2nc3ccccc3s2)c(Cl)c1=O (configuration not stated) | 63.6% (inactive) |
| O=C(Nc1cccc(NC(=O)c2cncc(Br)c2)c1)c1cncc(Br)c1 | -16.9% (inactive) |
| O=C(N/N=C/c1ccc(OCC(=O)N2CCOCC2)cc1)c1ccccc1Cl | -15.5% (inactive) |
| CC1CCc2nc3ccccc3c(C(=O)OCC(=O)N(C)C3CCS(=O)(=O)C3)c2C1 (configuration not stated) | -19.9% (inactive) |
| COCCn1c(C)cc(C(=O)CSc2nc3ccccc3s2)c1C | 54% (inactive) |
| COc1cc(/C=N/NC(=O)C(=O)NCc2cccnc2)cc(OC)c1OC | -15.5% (inactive) |
| Cc1cccc(CS(=O)(=O)c2ncc(Cl)c(C(=O)NCc3ccccc3)n2)c1 | 34.5% (inactive) |
| COc1cccc(C(=O)C2CCCN(C(=O)CCC3=NNC(=O)CC3)C2)c1 (configuration not stated) | -14.9% (inactive) |
| COCCn1c(SCC(=O)Nc2ccc(S(N)(=O)=O)cc2)nc2ccccc21 | -3.5% (inactive) |
| CN(C)C(CNC(=O)/C=C/c1cccc(Cl)c1)c1ccccc1 (configuration not stated) | -22.7% (inactive) |
| O=C(Nc1ccccc1)Nc1cccc(C(F)(F)F)c1 | -33.9% (inactive) |
| CCOc1ccc(NC(=S)Nc2ccc(F)cc2)cc1 | 2.3% (inactive) |
| CC(C)CC(=O)c1c[nH]c(C(=O)O)c1 | -16.9% (inactive) |
| COC(=O)C(C)(C)ONC(=O)Nc1ccc([N+](=O)[O-])cc1 | -7% (inactive) |
| Cc1cccc(Cc2cnc(NC(=O)c3ccc(C)o3)s2)c1 | -34.8% (inactive) |
| CNC(=O)Nc1cccc(C(F)(F)F)c1 | -23% (inactive) |
| CCOC(=O)C1CCCN(Cc2cn[nH]c2-c2ccc(F)cc2F)C1 (configuration not stated) | -31.8% (inactive) |
| CC(C)C(=O)Nc1cccc(C(=O)Nc2ccccc2C(=O)O)c1 | -0.4% (inactive) |
| COc1cc2[nH]c(C(=O)NN)c(N)c2cc1OC | -7.9% (inactive) |
| Cc1ccc(N2CC(C(=O)NC3CC3)CC2=O)cc1 (configuration not stated) | 17.9% (inactive) |
